In PubChem BioAssay (EPA / NIEHS):
Several values for one entry are separate records, joined by “and”; a condition that tells them apart may be missing. Equal values may be shown once. More than one record can exist for a structure, and the calls need not agree. Activity calls are given as the source filed them. Rule for the calls: active = hit-call score of the fitted dose curve at least 0.9, where 1 is the maximum; inactive = score below 0.9.

How the values were obtained:
[1] = target: CCAAT/enhancer-binding protein beta (Homo sapiens) (UniProt P17676); test: ATG_C_EBP_CIS: Attagene CIS-FACTORIAL HepG2 Assay for human CCAAT/Enhancer Binding Protein (C/EBP) beta (AID 2282927); conditions: HepG2 Attagene cis-factorial transcription factor reporter; actives raise or lower the signal
Outline: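 Chemical-treated HepG2 cells (24 h) bearing cis-regulated reporter constructs were processed for total RNA, then reverse transcription, PCR amplification, fluorescent primer extension and fragment analysis; gain- and loss-of-signal were fitted against DMSO.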

[2] = ATG_CMV_CIS: Attagene CIS-FACTORIAL HepG2 Assay for human CMV (Internal Marker) (AID 2282928); conditions: HepG2 CMV promoter reporter, transcription factor profiling; actives raise or lower the signal;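 note: endpoint acts as a background internal control marker rather than a target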
Outline: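 24 h chemical treatment, HepG2 with transient multi-reporter transfection; RNA → oligo(dT) RT → PCR → 6-FAM extension → HpaI digest → CE fluorescence. Bidirectional fit, DMSO negative control.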

[3] = ATG_DR4_LXR_CIS: Attagene CIS-FACTORIAL HepG2 Assay for human Liver X Receptor (LXR), DR4 submotif (AID 2282929); conditions: HepG2 Attagene DR4 cis-reporter, mRNA transcription; AC50: actives raise or lower the signal unless noted; outcome: actives raise or lower the signal unless noted
Outline: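 Measures endogenous transcription factor activity via a DR4-driven reporter transcript in human HepG2 cells. Compounds incubated 24 h; mRNA quantified by RT-PCR and capillary electrophoresis, analysed as gain or loss of signal versus DMSO.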

[4] = ATG_AP_1_CIS: Attagene CIS-FACTORIAL HepG2 Assay for human Activator Protein 1 (AP-1) (AID 2282931); conditions: HepG2 Attagene cis-factorial AP-1 reporter mRNA; actives raise or lower the signal
Outline: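 Bidirectional concentration-response fitting against DMSO controls. Underlying signal: reporter mRNA from cis-promoter constructs in transiently transfected HepG2, measured after 24 h by RT-PCR and capillary electrophoresis.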

[5] = ATG_AP_2_CIS: Attagene CIS-FACTORIAL HepG2 Assay for human Activator Protein 2 (AP-2) (AID 2282932); conditions: HepG2 AP-2 cis-reporter, Attagene transcription factor profiling; AC50: actives raise or lower the signal unless noted; outcome: actives raise or lower the signal unless noted
Outline: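 Cells (HepG2) transfected with promoter-driven reporter constructs, treated 24 h. Total RNA reverse-transcribed, reporter cDNA PCR-amplified, FAM-labelled by primer extension, digested, resolved by capillary electrophoresis. Activity fitted both directions versus DMSO.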

[6] = ATG_BRE_CIS: Attagene CIS-FACTORIAL HepG2 Assay for human Bone Morphogenetic Protein (BMP) Response Element (BRE) (AID 2282933); conditions: HepG2 BMP response element reporter, Attagene transcription factor profiling; actives raise or lower the signal
Outline: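 After a 24 h chemical treatment, transiently transfected HepG2 cells were lysed for RNA; reporter transcripts were quantified by fluorescent RT-PCR and capillary electrophoresis, normalised to DMSO.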

[7] = target: Retinoic acid receptor alpha (Homo sapiens) (UniProt P10276); test: ATG_DR5_RAR_CIS: Attagene CIS-FACTORIAL HepG2 Assay for human Retinoic Acid Receptor Alpha (RARE), DR5 submotif (AID 2282934); conditions: HepG2 Attagene cis-factorial RARE DR5 reporter, mRNA; actives raise or lower the signal;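 for AC50: reporter responds to endogenous RAR alpha beta and gamma in HepG2 not RARA alone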
Outline: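 Transfected HepG2 reporter cells are exposed to chemicals for 24 h. Then RNA is extracted and the DR5 element reporter transcript is measured by RT-PCR and capillary electrophoresis, with bidirectional curve fitting relative to DMSO.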

[8] = target: Transcription factor E2F1 (Homo sapiens) (UniProt Q01094); test: ATG_E2F_CIS: Attagene CIS-FACTORIAL HepG2 Assay for human E2F Transcription Factor 1 (AID 2282935); conditions: HepG2 Attagene cis-reporter, E2F reporter RNA transcripts; actives raise or lower the signal
Outline: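 First, HepG2 cells were transfected with reporter transcription units. Next, they were dosed for 24 h. Then RNA was isolated, converted to cDNA, PCR-amplified, FAM-labeled, HpaI-digested and analyzed by capillary electrophoresis.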

[9] = ATG_E_Box_CIS: Attagene CIS-FACTORIAL HepG2 Assay for human Enhancer Box (E-box) (AID 2282936); conditions: HepG2 E-box cis-reporter transcription, actives raise or lower the signal
Outline: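 Endogenous transcription factor activity was sensed in human HepG2 liver cells through transfected cis-promoter reporter units. After 24 h of dosing, total RNA was reverse-transcribed and reporter cDNA resolved by capillary electrophoresis.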

[10] = ATG_M_61_CIS: Attagene CIS-FACTORIAL HepG2 Assay for M61 Transcription Factor (Internal Marker) (AID 2282937); conditions: HepG2 Attagene CIS-FACTORIAL M61 internal marker reporter; actives raise or lower the signal
Outline: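 Fluorescence from labelled cDNA fragments, separated by capillary electrophoresis, quantifies reporter induction. HepG2 cells bearing transiently transfected cis-promoter MRTUs were incubated with test chemical for 24 h; DMSO defined baseline for gain/loss fitting.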

[11] = ATG_EGR_CIS: Attagene CIS-FACTORIAL HepG2 Assay for human Early Growth Response 1 (EGR1) (AID 2282938); conditions: HepG2 Attagene CIS-FACTORIAL EGR reporter mRNA; actives raise or lower the signal
Outline: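 Cell-based multiplex transcription assay: HepG2 carrying transfected cis-element reporter units, 24 h chemical treatment. Fluorescence from capillary electrophoresis of RT-PCR products gives mRNA levels; fitting is bidirectional relative to DMSO.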

[12] = ATG_ERE_CIS: Attagene CIS-FACTORIAL HepG2 Assay for Estrogen Response Element (ERE) (AID 2282940); conditions: HepG2 ERE cis-reporter, Attagene RNA transcript; actives raise or lower the signal
Outline: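 Measuring endogenous transcription factor output, the assay doses transfected HepG2 cells for 24 hours and quantifies reporter transcripts by fluorescent RT-PCR and capillary electrophoresis, with DMSO as baseline.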

[13] = ATG_Ets_CIS: Attagene CIS-FACTORIAL HepG2 Assay for human Erythroblast Transformation Specific (ETS) (AID 2282941); conditions: HepG2 ETS cis-reporter transcription; AC50: actives raise or lower the signal unless noted; outcome: actives raise or lower the signal unless noted
Outline: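 Cis-regulated reporter mRNA induction in HepG2 (transient transfection), 24 h exposure, RT-PCR plus capillary electrophoresis detection; DMSO serves as negative control and baseline.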

[14] = target: Hepatocyte nuclear factor 3-beta (Homo sapiens) (UniProt Q9Y261); test: ATG_FoxA2_CIS: Attagene CIS-FACTORIAL HepG2 Assay for human Forkhead box A2 (FOXA2) (AID 2282942); conditions: HepG2 cis-reporter transcription factor activity, 24 h; actives raise or lower the signal
Outline: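 In transiently transfected human HepG2 cells, promoter-driven reporter mRNA levels after 24 h chemical exposure are determined via RT-PCR with capillary electrophoresis. DMSO serves as baseline for bidirectional fitting.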

[15] = ATG_GLI_CIS: Attagene CIS-FACTORIAL HepG2 Assay for human Zinc Finger Protein GLI1 (AID 2282945); conditions: HepG2, Attagene cis-factorial reporter mRNA, GLI element; actives raise or lower the signal
Outline: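 HepG2 cells transiently transfected with cis-promoter multiplexed reporter units report endogenous transcription factor activity. After 24 h chemical exposure, reporter mRNA was quantified by RT-PCR, 6-FAM labelling, HpaI digestion and capillary electrophoresis, with bidirectional fitting against DMSO.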

[16] = target: Bile acid receptor (Homo sapiens) (UniProt Q96RI1); test: ATG_IR1_CIS: Attagene CIS-FACTORIAL HepG2 Assay for human Nuclear Receptor Subfamily 1 Group H Member 4 (NR1H4), IR1 submotif (AID 2282946); conditions: IR1 reporter transcription, actives raise or lower the signal
Outline: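 Readout: reporter transcript levels by RT-PCR with fluorescent capillary electrophoresis, from HepG2 cells transiently transfected with multiplexed cis-regulated reporters and dosed 24 h. Gain- or loss-of-signal fitted versus DMSO negative control.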

[17] = ATG_M_19_CIS: Attagene CIS-FACTORIAL HepG2 Assay for M19 Transcription Factor (Internal Marker) (AID 2282939); conditions: HepG2 Attagene CIS-FACTORIAL M19 internal marker reporter; actives raise or lower the signal
Outline: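 In this multiplexed cell assay, transiently transfected HepG2 reporter units report endogenous transcription-factor activity; after 24 hours of treatment, labelled reporter cDNA fragments are quantified by capillary electrophoresis and fitted bidirectionally against DMSO.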

[18] = ATG_FoxO_CIS: Attagene CIS-FACTORIAL HepG2 Assay for human Forkhead box O (FoxO) (AID 2282943); conditions: HepG2 Attagene cis-reporter, FoxO element, mRNA; actives raise or lower the signal
Outline: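 24 h chemical exposure, HepG2 with transient cis-MRTU transfection. RNA extraction, oligo(dT) RT, reporter-specific PCR, primer-extension labelling, HpaI digestion, CE fragment analysis; bidirectional fit, DMSO baseline.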

[19] = ATG_GATA_CIS: Attagene CIS-FACTORIAL HepG2 Assay for human GATA Binding Protein (AID 2282944); conditions: HepG2 GATA cis-element reporter, Attagene multiplex mRNA; actives raise or lower the signal
Outline: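 Measures endogenous transcription factor-driven reporter mRNA in HepG2 cells transiently carrying cis-regulated constructs. 24 h dosing; RNA via oligo(dT) reverse transcription, PCR, HpaI digestion, capillary electrophoresis; fitted relative to DMSO.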

[20] = target: Aryl hydrocarbon receptor (Homo sapiens) (UniProt P35869); test: ATG_Ahr_CIS: Attagene CIS-FACTORIAL HepG2 Assay for human Aryl Hydrocarbon Receptor (Ahr) (AID 2282930); conditions: HepG2 AhR cis-factorial reporter transcription; actives raise or lower the signal
Outline: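 Following 24 h of chemical dosing, transfected HepG2 liver cells with cis-driven reporter units were lysed for RNA; reporter mRNA was quantified via RT-PCR and capillary electrophoresis, and responses fitted bidirectionally from DMSO.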

Measured: AC50

Hepatocyte nuclear factor 3-beta (Homo sapiens), sequence (Q9Y261 whole entry, looked up): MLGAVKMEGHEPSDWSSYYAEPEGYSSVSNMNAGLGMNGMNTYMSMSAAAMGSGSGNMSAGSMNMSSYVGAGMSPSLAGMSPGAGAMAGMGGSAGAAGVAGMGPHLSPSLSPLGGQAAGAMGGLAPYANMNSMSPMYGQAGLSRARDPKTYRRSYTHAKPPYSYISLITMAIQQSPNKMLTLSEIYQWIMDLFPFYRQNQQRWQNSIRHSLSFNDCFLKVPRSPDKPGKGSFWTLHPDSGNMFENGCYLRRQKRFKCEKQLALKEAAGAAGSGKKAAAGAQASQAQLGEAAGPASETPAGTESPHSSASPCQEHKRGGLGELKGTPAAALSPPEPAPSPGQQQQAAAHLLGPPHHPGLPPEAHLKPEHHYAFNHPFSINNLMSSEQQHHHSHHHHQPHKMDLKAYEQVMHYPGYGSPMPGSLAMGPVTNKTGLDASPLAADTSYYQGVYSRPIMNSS
Bile acid receptor (Homo sapiens), sequence (Q96RI1 whole entry, looked up): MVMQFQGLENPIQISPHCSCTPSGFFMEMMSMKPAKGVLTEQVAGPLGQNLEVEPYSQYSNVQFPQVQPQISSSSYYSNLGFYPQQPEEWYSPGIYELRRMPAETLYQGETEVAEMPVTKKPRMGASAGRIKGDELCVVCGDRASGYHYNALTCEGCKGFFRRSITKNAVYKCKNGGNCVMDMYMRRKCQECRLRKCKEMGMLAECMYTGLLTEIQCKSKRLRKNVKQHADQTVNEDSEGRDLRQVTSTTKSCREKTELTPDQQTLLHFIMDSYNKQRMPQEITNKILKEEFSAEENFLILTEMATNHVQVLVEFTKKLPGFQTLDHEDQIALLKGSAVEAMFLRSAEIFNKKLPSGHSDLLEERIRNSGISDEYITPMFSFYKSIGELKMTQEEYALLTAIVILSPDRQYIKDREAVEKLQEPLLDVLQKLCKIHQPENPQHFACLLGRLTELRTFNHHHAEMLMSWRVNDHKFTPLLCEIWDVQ
Transcription factor E2F1 (Homo sapiens), sequence (Q01094 whole entry, looked up): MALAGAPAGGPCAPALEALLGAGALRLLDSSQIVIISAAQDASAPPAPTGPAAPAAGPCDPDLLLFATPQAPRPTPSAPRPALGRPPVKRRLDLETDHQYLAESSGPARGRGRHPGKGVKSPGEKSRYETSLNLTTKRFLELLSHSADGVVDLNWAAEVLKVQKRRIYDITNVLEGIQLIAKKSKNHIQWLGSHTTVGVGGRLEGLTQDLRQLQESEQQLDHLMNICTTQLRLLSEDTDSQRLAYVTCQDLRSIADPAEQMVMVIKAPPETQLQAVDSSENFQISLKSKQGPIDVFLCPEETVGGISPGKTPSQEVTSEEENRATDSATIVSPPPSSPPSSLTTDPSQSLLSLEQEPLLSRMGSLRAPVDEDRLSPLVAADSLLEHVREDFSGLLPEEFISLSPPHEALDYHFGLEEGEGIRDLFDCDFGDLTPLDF
Aryl hydrocarbon receptor (Homo sapiens), sequence (P35869 whole entry, looked up): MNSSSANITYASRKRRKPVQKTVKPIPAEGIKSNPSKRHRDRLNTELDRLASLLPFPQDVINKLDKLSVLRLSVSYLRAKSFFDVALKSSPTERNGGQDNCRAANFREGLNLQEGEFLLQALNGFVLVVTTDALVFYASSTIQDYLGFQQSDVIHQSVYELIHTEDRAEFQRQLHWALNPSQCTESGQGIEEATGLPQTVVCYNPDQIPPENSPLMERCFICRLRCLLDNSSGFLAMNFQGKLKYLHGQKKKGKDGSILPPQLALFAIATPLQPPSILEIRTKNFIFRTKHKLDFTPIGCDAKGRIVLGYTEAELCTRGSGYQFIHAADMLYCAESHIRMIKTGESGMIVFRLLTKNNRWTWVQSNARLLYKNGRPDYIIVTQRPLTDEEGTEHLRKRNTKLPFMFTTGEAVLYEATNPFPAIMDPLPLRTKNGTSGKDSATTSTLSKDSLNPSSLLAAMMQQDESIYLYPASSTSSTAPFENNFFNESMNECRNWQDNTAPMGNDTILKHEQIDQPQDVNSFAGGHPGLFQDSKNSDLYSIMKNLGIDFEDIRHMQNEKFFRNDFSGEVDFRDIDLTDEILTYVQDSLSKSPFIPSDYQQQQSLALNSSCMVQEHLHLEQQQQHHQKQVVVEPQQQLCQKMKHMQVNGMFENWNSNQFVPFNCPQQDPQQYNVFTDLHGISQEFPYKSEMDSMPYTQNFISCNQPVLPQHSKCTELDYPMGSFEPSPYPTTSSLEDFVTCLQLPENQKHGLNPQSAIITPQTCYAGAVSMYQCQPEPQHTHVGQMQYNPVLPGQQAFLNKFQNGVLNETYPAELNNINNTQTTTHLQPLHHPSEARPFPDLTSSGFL
Retinoic acid receptor alpha (Homo sapiens), sequence (P10276 whole entry, looked up): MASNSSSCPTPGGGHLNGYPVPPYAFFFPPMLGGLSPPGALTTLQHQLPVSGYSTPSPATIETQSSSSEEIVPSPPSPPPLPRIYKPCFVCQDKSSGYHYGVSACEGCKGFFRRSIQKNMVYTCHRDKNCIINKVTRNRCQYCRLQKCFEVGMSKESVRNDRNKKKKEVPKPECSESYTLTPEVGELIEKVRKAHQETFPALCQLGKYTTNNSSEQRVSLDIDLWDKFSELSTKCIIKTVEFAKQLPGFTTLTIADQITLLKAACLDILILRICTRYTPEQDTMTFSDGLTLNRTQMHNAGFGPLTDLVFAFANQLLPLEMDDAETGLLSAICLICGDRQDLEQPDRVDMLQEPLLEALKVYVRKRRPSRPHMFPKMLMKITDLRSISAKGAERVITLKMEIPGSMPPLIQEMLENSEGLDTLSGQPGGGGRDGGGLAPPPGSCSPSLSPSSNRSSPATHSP
CCAAT/enhancer-binding protein beta (Homo sapiens), sequence (P17676 whole entry, looked up, the tested form may be a part): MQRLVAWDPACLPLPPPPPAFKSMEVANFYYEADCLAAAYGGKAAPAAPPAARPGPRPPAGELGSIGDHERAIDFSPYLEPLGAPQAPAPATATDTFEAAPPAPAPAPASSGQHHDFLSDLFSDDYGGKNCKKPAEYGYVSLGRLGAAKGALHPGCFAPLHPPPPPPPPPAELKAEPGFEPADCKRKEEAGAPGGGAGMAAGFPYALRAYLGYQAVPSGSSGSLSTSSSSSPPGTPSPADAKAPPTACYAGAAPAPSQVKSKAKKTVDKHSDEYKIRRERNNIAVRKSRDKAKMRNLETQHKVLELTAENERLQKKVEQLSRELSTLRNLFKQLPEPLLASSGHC

NNC(=O)CCCCC(=O)NN
not listed: [17] | [18] | [19] | [20]
inactive: all other assays above

O=C(O)C(F)(F)OC(F)(F)C(F)(F)OC(F)(F)C(F)(F)OC(F)(F)C(F)(F)C(F)(F)C(F)(F)F
active: [3] 16.6 µM and 21.7 µM | [5] 93.6 µM and 28.1 µM | [9] 89.1 µM | [11] 19.6 µM and 25.7 µM | [19] 76.5 µM
inactive: [1] | [2] | [4] | [6] | [7] | [8] | [9] | [10] | [17] | [12] | [13] | [14] | [18] | [19] | [16]

CCCCC=O
not listed: [7] | [12] | [15] | [19] | [20]
inactive: all other assays above

COc1cc([N+](=O)[O-])ccc1N
not listed: [13] | [20]
inactive: all other assays above

O=S(=O)(c1ccc(OCc2ccccc2)cc1)c1ccccc1O
active: [1] 23.1 µM | [2] 51.6 µM | [3] 33.4 µM | [20] 46.8 µM | [7] 31.7 µM | [11] 33.4 µM | [13] 33.4 µM | [18] 50.8 µM | [19] 55.4 µM | [15] 51.1 µM | [16] 56 µM
inactive: [4] | [6] | [8] | [9] | [10] | [17] | [12] | [14]

CCc1ccccc1O
active: [20] 10.3 µM
not listed: [5] | [18]
inactive: all other assays above

Oc1c(Cl)cc(Cl)cc1Sc1cc(Cl)cc(Cl)c1O
active: [6] 1.9 µM
not listed: [5] | [10]
inactive: all other assays above
